Common to all, as to type: functional
Assay [1] concerns the target Solute carrier family 2, facilitated glucose transporter member 1 (Homo sapiens) (UniProt P11166). In words: ST_JUDE_LEISH: Cytotoxicity at 2uM final concentration against transgenic Leishmania Mexicana promastigotes LmGLUT1 that are glucose transport deficient and complemented with the human glucose transporter GLUT1. Activity is measured by DNA content using SYBR green in vitro.

For assay [2], the target named is Hexose transporter 1 (Plasmodium falciparum) (UniProt O97467). Description: ST_JUDE_LEISH: Cytotoxicity at 2uM final concentration against transgenic Leishmania Mexicana promastigotes LmPfHT that are glucose transport deficient and complemented with the Plasmodium falciparum hexose transporter. Activity is measured by DNA content using SYBR green in vitro.
Assay [3] concerns the target Glucose transporter (Leishmania mexicana) (UniProt O61059). In words: ST_JUDE_LEISH: Cytotoxicity at 2uM final concentration against transgenic Leishmania Mexicana promastigotes LmGT2 that are glucose transport deficient and complemented with the L. Mexicana glucose transporter 2. Activity is measured by DNA content using SYBR green in vitro.

Sequence of Solute carrier family 2, facilitated glucose transporter member 1 (Homo sapiens) (P11166 whole entry): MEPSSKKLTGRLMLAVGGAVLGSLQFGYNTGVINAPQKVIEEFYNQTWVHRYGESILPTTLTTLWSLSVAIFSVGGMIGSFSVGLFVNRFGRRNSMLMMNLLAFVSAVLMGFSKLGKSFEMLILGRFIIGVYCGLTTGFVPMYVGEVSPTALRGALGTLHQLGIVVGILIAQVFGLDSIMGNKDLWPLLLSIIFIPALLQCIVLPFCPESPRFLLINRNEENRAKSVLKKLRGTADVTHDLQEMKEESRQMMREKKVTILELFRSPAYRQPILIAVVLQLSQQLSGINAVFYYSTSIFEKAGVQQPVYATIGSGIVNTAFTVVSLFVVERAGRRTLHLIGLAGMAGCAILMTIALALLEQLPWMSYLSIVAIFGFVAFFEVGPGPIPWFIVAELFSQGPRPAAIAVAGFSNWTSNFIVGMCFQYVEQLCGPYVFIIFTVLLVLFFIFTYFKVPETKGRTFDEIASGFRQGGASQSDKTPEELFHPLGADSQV

One may read the inhibition as the drop in the measured response relative to a control, in per cent. Regarding `N#Cc1ccc(CN2CCC(Oc3ccc(NC(=O)c4ccco4)cc3Cl)CC2)cc1`, the inhibition amounted to 0.38% in assay [1], 1.94% in assay [2] and 7.81% in assay [3].
The like results for `CCN(CC)CCN(Cc1ccc(-c2ccc(C(F)(F)F)cc2)cc1)C(=O)Cn1c(CCc2cccc(F)c2F)cc(=O)c2c1CCCC2` were, in that order, 11.6%, 12.3% and 9.85%.
The like results for `Cc1ccc(-c2cc(C(=O)Nc3ccc(S(=O)(=O)N4CCCCC4C)cc3)n[nH]2)c(O)c1` (stereo not drawn) were, in that order, -0.81%, -0.31% and -0.79%.
The like results for `Cc1ccc(Cn2cnc3cc(C(=O)Nc4ccc(-c5cccc(CN(C)C)c5)cc4)ccc3c2=O)o1` were, in that order, 75.5%, 59% and 51.1%.
Consider `CCN(CC)/C(=N/C(=N)Nc1ccc(Cl)cc1)NCCCCCCCCN/C(=N\C(=N)Nc1ccc(Cl)cc1)N(CC)CC`, for which the inhibition in assay [1] is 0.33%; in assay [2] it was -0.74%; in assay [3], -0.07%.
The like results for `CN1CCN(Cc2ccc(-c3cc4c(Nc5ccc(OCc6cccc(F)c6)c(Cl)c5)ncnc4s3)[nH]2)CC1` were, in that order, 12.7%, 11.4% and 8.25%.
The like results for `O=C(Cn1c(CCc2cccc(F)c2F)nc(=O)c2ccccc21)N(CCCN1CCCCC1)Cc1ccc(-c2ccc(C(F)(F)F)cc2)cc1` were, in that order, 2.28%, 3.25% and 1.99%.
The like results for `CCOc1cc(C)ccc1C1CCN(CCCCNC(=O)c2cccc(-c3ccc(C(F)(F)F)cc3)c2)CC1` were, in that order, 1.54%, 2.27% and 2.69%.
For the molecule `O=C(Nc1ccc(OC2CCN(Cc3ccccc3)C2)c(Cl)c1)c1ccco1` (stereo not drawn), the figures for the inhibition in assay [1], in assay [2] and in assay [3] were 5.7%, 6.46% and 4.97%, respectively.
In the case of `CC(CNCc1cn(Cc2cc(Br)cc(Br)c2)c2ccccc12)CNc1cc(=O)c2ccccc2[nH]1` (stereo not drawn), the inhibition was determined as 0.59% in assay [1], 1.26% in assay [2] and 1.07% in assay [3].
The like results for `CC(CN1CCN(C)CC1)C(=O)Nc1ccc(-c2csc(-c3nc4ccccc4[nH]3)c2)cc1` (stereo not drawn) were, in that order, 4.03%, 5.18% and 5.51%.
The like results for `O=C(Nc1ccc(OC2CCN(Cc3ccccc3)CC2)c(Cl)c1)c1cccs1` were, in that order, 2.31%, 4.54% and 4.68%.
The like results for `COc1ccccc1C1CCN(CCN2CCC(NC(=O)c3ccc(-c4ccc(C#N)cc4)cc3)CC2)CC1` were, in that order, -0.2%, 2.09% and 1.89%.
Regarding `COc1ccc2nccc([C@@H](O)CN3CCC(NCc4cc5ccccc5o4)CC3)c2c1`, the inhibition in assay [1] came out at 10.1%; in assay [2], 15.3%; in assay [3], 5.59%.
The like results for `CCN1CCN(c2cc(C)c3cc(NC(=O)c4cccc(OC)c4)ccc3n2)CC1` were, in that order, 15.2%, 15.3% and 13.7%.
The like results for `O=C(NC1CC1)c1ccc(N2CCC(c3ccccc3)CC2)nc1` were, in that order, 5.99%, 5.01% and 3.25%.

The values are drawn from ChEMBL document CHEMBL3433997, “St. Jude Leishmania screening dataset” (2016).
